Laboratory results from PubChem BioAssay AID1159580 (chemical genetic matrix, 2015).
Where “and” joins values, the source holds several entries; their conditions need not be identical. Equal entries are not always repeated. Screen size: about 5,500 compounds; about 2,000 (36%) were called active. Roughly 18% stayed inconclusive and do not appear here. Rule as the data show it: active = normalized growth mostly below about 0.91 (no sharp cut-off); inconclusive = no clear call, values can overlap the other calls; inactive = mostly above about 0.92. The list shows a part of the results.

Test: chemical genetic growth profiling, strain panel (AID 1159580);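 also: tested at 20 µM; growth read once vehicle control cultures reached saturation at 30 °C; 1 = growth at the plate median or of vehicle wells; lower values mean less growth of the strain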
Conditions: S. cerevisiae deletion strains, growth OD

Measured: normalized growth

COC(=O)Nc1nc2ccc(C(=O)c3ccccc3)cc2[nH]1
active: locus YBL061C, strain skt5, stronger effect = lower value 0.903 | locus YBR009C, strain hhf1, stronger effect = lower value 0.898 | locus YBR023C, strain chs3, stronger effect = lower value 0.913 | locus YBR231C, strain swc5, stronger effect = lower value 0.261 | locus YCL016C, strain dcc1, stronger effect = lower value 0.902 | locus YCL029C, strain bik1, stronger effect = lower value 0.781 | locus YDR137W, strain rgp1, stronger effect = lower value 0.84 | locus YDR159W, strain sac3, stronger effect = lower value 0.861 | locus YDR334W, strain swr1, stronger effect = lower value 0.627 | locus YEL003W, strain gim4, stronger effect = lower value 0.173 | locus YGL240W, strain doc1, stronger effect = lower value 0.812 | locus YGR078C, strain PAC10, stronger effect = lower value 0.0909 | locus YGR229C, strain SMI1, stronger effect = lower value 0.775 | locus YHR142W, strain chs7, stronger effect = lower value 0.872 | locus YHR200W, strain rpn10, stronger effect = lower value 0.917 | locus YJL166W, strain qcr8, stronger effect = lower value 0.868 | locus YJR066W, strain TOR1, stronger effect = lower value 0.819
inactive: locus YAL013W, strain DEP1, stronger effect = lower value 1.02 | locus YAL021C, strain ccr4, stronger effect = lower value 0.95 | locus YAL026C, strain drs2, stronger effect = lower value 0.963 | locus YAL030W, strain snc1, stronger effect = lower value 0.983 | locus YBR021W, strain FUR4, stronger effect = lower value 0.97 | locus YBR171W, strain sec66, stronger effect = lower value 1.01 | locus YBR229C, strain ROT2, stronger effect = lower value 1.02 | locus YBR279W, strain paf1, stronger effect = lower value 0.958 | locus YCL011C, strain gbp2, stronger effect = lower value 0.962 | locus YCL069W, strain vba3, stronger effect = lower value 0.98 | locus YCR088W, strain abp1, stronger effect = lower value 0.977 | locus YDL005C, strain med2, stronger effect = lower value 0.959 | locus YDL035C, strain GPR1, stronger effect = lower value 0.967 | locus YDL040C, strain nat1, stronger effect = lower value 0.992 | locus YDL074C, strain BRE1, stronger effect = lower value 0.924 | locus YDL101C, strain DUN1, stronger effect = lower value 1.03 | locus YDL134C, strain PPH21, stronger effect = lower value 1.01 | locus YDL185W, strain tfp1, stronger effect = lower value 1.04 | locus YDL192W, strain arf1, stronger effect = lower value 0.99 | locus YDR001C, strain nth1, stronger effect = lower value 0.976 | locus YDR069C, strain doa4, stronger effect = lower value 0.952 | locus YDR101C, strain arx1, stronger effect = lower value 0.998 | locus YDR150W, strain NUM1, stronger effect = lower value 1.01 | locus YDR162C, strain NBP2, stronger effect = lower value 1.01 | locus YDR195W, strain ref2 0.979 | locus YDR297W, strain sur2, stronger effect = lower value 0.963 | locus YDR318W, strain mcm21, stronger effect = lower value 0.954 | locus YDR335W, strain msn5, stronger effect = lower value 0.99 | locus YDR388W, stronger effect = lower value 0.982 | locus YDR392W, strain spt3, stronger effect = lower value 0.805 | locus YDR502C, strain sam2, stronger effect = lower value 0.958 | locus YEL037C, strain rad23, stronger effect = lower value 0.981 | locus YEL061C, strain CIN8 (second series), stronger effect = lower value 0.976 | locus YEL061C, strain CIN8, stronger effect = lower value 1 | locus YER015W, strain faa2, stronger effect = lower value 0.974 | locus YER016W, strain bim1, stronger effect = lower value 0.935 | locus YER110C, stronger effect = lower value 1.02 | locus YER111C, strain swi4, stronger effect = lower value 0.997 | locus YER155C, strain BEM2 (second series), stronger effect = lower value 0.896 | locus YER155C, strain BEM2, stronger effect = lower value 0.981 | locus YER167W, strain BCK2, stronger effect = lower value 0.94 | locus YFR010W, strain ubp6, stronger effect = lower value 0.98 | locus YGL078C, strain dbp3, stronger effect = lower value 0.974 | locus YGL086W, strain mad1, stronger effect = lower value 0.999 | locus YGL167C, strain pmr1, stronger effect = lower value 0.979 | locus YGL173C, strain kem1, stronger effect = lower value 0.981 | locus YGL227W, strain vid30, stronger effect = lower value 0.977 | locus YGL248W, strain PDE1, stronger effect = lower value 0.99 | locus YGL253W, strain hxk2, stronger effect = lower value 0.951 | locus YGR135W, strain pre9, stronger effect = lower value 0.948 | locus YGR252W, strain gcn5, stronger effect = lower value 0.916 | locus YHR013C, strain ard1, stronger effect = lower value 1 | locus YHR027C, strain rpn1, stronger effect = lower value 0.931 | locus YHR030C, strain SLT2, stronger effect = lower value 1.01 and 0.956 | locus YHR079C, strain IRE1 (second series), stronger effect = lower value 0.999 | locus YHR079C, strain IRE1, stronger effect = lower value 0.937 | locus YHR094C, strain hxt1, stronger effect = lower value 1 | locus YHR129C, strain ARP1, stronger effect = lower value 0.969 | locus YIL066C, strain RNR3, stronger effect = lower value 1.01 | locus YIL073C, strain SPO22, stronger effect = lower value 0.998 | locus YIL125W, strain kgd1, stronger effect = lower value 0.971 | locus YIR030C, strain dcg1, stronger effect = lower value 1 | locus YJL092W, strain hpr5, stronger effect = lower value 0.965 | locus YJL095W, strain BCK1 (second series), stronger effect = lower value 0.996 | locus YJL095W, strain BCK1, stronger effect = lower value 1.06 and 0.938 | locus YJL115W, strain asf1, stronger effect = lower value 0.977 | locus YJL129C, strain trk1, stronger effect = lower value 0.906 | locus YJL134W, strain LCB3, stronger effect = lower value 1 | locus YJL154C, strain vps35, stronger effect = lower value 0.981 | locus YJL164C, strain tpk1, stronger effect = lower value 0.957 | locus YJL168C, strain set2, stronger effect = lower value 1 | locus YJL187C, strain SWE1 (second series), stronger effect = lower value 1.01 | locus YJL187C, strain SWE1, stronger effect = lower value 0.934 | locus YJR043C, strain POL32, stronger effect = lower value 0.867
